Test systems include HCT-15 colon; HT29 colon; SNB-75 CNS; SNB-19 CNS; U251 CNS; PC-3 prostate; SK-MEL-5 melanoma; UACC-62 melanoma; LOX IMVI melanoma; SK-MEL-28 melanoma; SK-MEL-2 melanoma; EKVX NSCLC; SN12C renal; UO-31 renal; TK-10 renal; ACHN renal; CAKI-1 renal; A498 renal; CCRF-CEM leukemia; MOLT-4 leukemia.
Holding throughout (experiment): NCI-60 one-dose screen, 48 h (100 = growth as untreated, 0 = no growth, -100 = all killed)
Common to all, as to conditions: 10 µM unless noted

Consider 7 compounds from PubChem BioAssay (NCI).

The structures appear in SMILES notation. “And” between values parts separate entries of the source, which are not always exact repeats. Identical values can stand only once. About 83,000 compounds went through this panel and 20% of them were active in at least one assay; those are over-represented in the sample as a whole.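 In brief: 96-well plates, 48 h treatment, single concentration, percent growth endpoint.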 The source made the active and inactive calls. Rule for the calls: active = growth percent below 10; inactive = the rest.

Consider `O=[N+]([O-])c1ccc(/C=N\NC(=S)Nc2ccc(F)cc2)cc1`, for which the growth is 106% (inactive) and 96.6% (inactive) in the assay with HCT-15 colon; 93.9% (inactive) and 95.1% (inactive) in the assay on HT29 colon; 92.5% (inactive) and 97.9% (inactive) in the assay with SNB-75 CNS; 103% (inactive) and 93.5% (inactive) with SNB-19 CNS; 82.8% (inactive) and 83.4% (inactive) in the assay on U251 CNS; 101% (inactive) and 86% (inactive) in the assay with PC-3 prostate. For the same compound, the growth in the assay on SK-MEL-5 melanoma is 102% (inactive) and 101% (inactive); in the assay with UACC-62 melanoma, 104% (inactive) and 91% (inactive); in the assay with LOX IMVI melanoma it was 88.9% (inactive); in the assay with SK-MEL-28 melanoma, 103% (inactive) and 104% (inactive); with SK-MEL-2 melanoma it was 91.1% (inactive) and 110% (inactive); with EKVX NSCLC it was 91.9% (inactive) and 102% (inactive). The growth is 105% (inactive) and 92% (inactive) in the assay on SN12C renal; 96.9% (inactive) and 102% (inactive) with UO-31 renal; 109% (inactive) and 107% (inactive) in the assay with TK-10 renal; 86.2% (inactive) and 93.4% (inactive) in the assay with ACHN renal; 97.1% (inactive) and 106% (inactive) in the assay with CAKI-1 renal; 119% (inactive) with A498 renal. The growth in the assay with CCRF-CEM leukemia was 99.4% (inactive) and -3.91% (active); in the assay with MOLT-4 leukemia it was 86.9% (inactive) and 98.6% (inactive).
As to `CCN(CC)CCOc1ccc(/C=N/Nc2nc3c([nH]2)c(=O)n(C)c(=O)n3C)cc1`, the growth in the assay with HCT-15 colon is 97.2% (inactive) and 103% (inactive); in the assay with HT29 colon, 99.9% (inactive) and 91.4% (inactive); in the assay on SNB-75 CNS, 88.4% (inactive) and 90.3% (inactive); in the assay with SNB-19 CNS, 98.5% (inactive) and 102% (inactive); in the assay with U251 CNS, 98.6% (inactive) and 113% (inactive); in the assay on PC-3 prostate, 99.4% (inactive) and 88.5% (inactive). Besides, the growth was 102% (inactive) and 107% (inactive) with SK-MEL-5 melanoma; 94.2% (inactive) and 99.8% (inactive) in the assay on UACC-62 melanoma; 104% (inactive) and 92.3% (inactive) with LOX IMVI melanoma; 115% (inactive) and 112% (inactive) in the assay with SK-MEL-28 melanoma; 102% (inactive) and 107% (inactive) with SK-MEL-2 melanoma; 99.1% (inactive) and 95.8% (inactive) in the assay with EKVX NSCLC. The growth in the assay on SN12C renal was 98.9% (inactive) and 96.5% (inactive); with UO-31 renal, 80.8% (inactive) and 79.6% (inactive); with TK-10 renal, 94.2% (inactive) and 101% (inactive); with ACHN renal it was 102% (inactive) and 94.6% (inactive); in the assay with CAKI-1 renal, 118% (inactive) and 85.6% (inactive); with A498 renal, 88.5% (inactive) and 88.9% (inactive). Besides, the growth in the assay with CCRF-CEM leukemia is 83.5% (inactive) and 103% (inactive); with MOLT-4 leukemia, 88.4% (inactive) and 102% (inactive).
For the compound `O=C(Nc1ccc(Cl)cc1)c1cc2ccccc2cc1O`, the growth in the assay with HCT-15 colon was 12.8% (inactive) and 15.8% (inactive); in the assay on HT29 colon it was 94.7% (inactive) and 8.61% (active); in the assay with SNB-75 CNS, 52.6% (inactive) and 53.1% (inactive); with SNB-19 CNS, 37.7% (inactive) and 29.6% (inactive); in the assay with U251 CNS it was 21.2% (inactive) and -8.1% (active); in the assay with PC-3 prostate it was 11.5% (inactive) and -13.1% (active). Further, the growth in the assay with SK-MEL-5 melanoma is 14% (inactive) and 0.898% (active); with UACC-62 melanoma, 28.3% (inactive) and 35.1% (inactive); in the assay on LOX IMVI melanoma, 37.3% (inactive) and 12% (inactive); in the assay on SK-MEL-28 melanoma, 43.8% (inactive) and 45.1% (inactive); with SK-MEL-2 melanoma it was 36.9% (inactive) and 7.35% (active); with EKVX NSCLC, 15.3% (inactive) and 14.6% (inactive). The growth in the assay with SN12C renal was 8.95% (active) and -2.39% (active); with UO-31 renal, 10.9% (inactive) and 4.71% (active); in the assay on TK-10 renal, 53.3% (inactive) and 8.41% (active); in the assay on ACHN renal, 30.3% (inactive) and 31.2% (inactive); in the assay with CAKI-1 renal it was 34.5% (inactive) and -23.4% (active); with A498 renal it was -5.52% (active). Besides, the growth in the assay with CCRF-CEM leukemia was 17.8% (inactive); in the assay with MOLT-4 leukemia it was 4.27% (active) and -8.37% (active).
Regarding `COc1cc2nc(N3CCN(C(=O)C4COc5ccccc5O4)CC3)nc(N)c2cc1OC` (stereo not given), the growth with HCT-15 colon was 108% (inactive) and 97.5% (inactive) and 105% (inactive); in the assay with HT29 colon, 71.4% (inactive) and 93.9% (inactive); with SNB-75 CNS, 71.3% (inactive) and 76.9% (inactive) and 92.7% (inactive); in the assay with SNB-19 CNS it was 99.7% (inactive) and 96% (inactive) and 101% (inactive); in the assay with U251 CNS, 91.8% (inactive) and 86.8% (inactive) and 99.1% (inactive); in the assay with PC-3 prostate, 91.7% (inactive) and 93.1% (inactive) and 110% (inactive). Moreover, the growth in the assay on SK-MEL-5 melanoma was 92.2% (inactive) and 86.6% (inactive) and 101% (inactive); in the assay on UACC-62 melanoma, 102% (inactive) and 101% (inactive) and 103% (inactive); in the assay with LOX IMVI melanoma, 88% (inactive) and 94.2% (inactive) and 98.7% (inactive); in the assay on SK-MEL-28 melanoma, 99.9% (inactive) and 102% (inactive) and 107% (inactive); in the assay on SK-MEL-2 melanoma, 112% (inactive) and 93.8% (inactive); in the assay with EKVX NSCLC, 97.5% (inactive). Moreover, the growth in the assay with SN12C renal was 88.1% (inactive) and 83% (inactive) and 99.7% (inactive); in the assay with UO-31 renal it was 94.5% (inactive) and 98.7% (inactive) and 85% (inactive); with TK-10 renal it was 86.4% (inactive) and 88.4% (inactive); with ACHN renal, 121% (inactive) and 92.4% (inactive) and 98.8% (inactive); in the assay with CAKI-1 renal, 103% (inactive) and 82.2% (inactive) and 87.4% (inactive); in the assay with A498 renal, 105% (inactive) and 94.2% (inactive) and 101% (inactive). In addition, the growth in the assay on CCRF-CEM leukemia is 74.9% (inactive) and 89.6% (inactive) and 97.8% (inactive); with MOLT-4 leukemia, 91.1% (inactive) and 66.1% (inactive) and 94.4% (inactive).
As for `C/C(=N\NC(=O)c1ccncc1)c1ccccc1O`, the growth in the assay with HCT-15 colon is 22.8% (inactive) and 23.3% (inactive); in the assay on HT29 colon, 29.7% (inactive) and 29.1% (inactive); with SNB-75 CNS it was 89.5% (inactive) and 50.9% (inactive); in the assay with SNB-19 CNS it was 47.8% (inactive) and 46.6% (inactive); in the assay on U251 CNS, 33.8% (inactive) and 33.4% (inactive); in the assay with PC-3 prostate, 44.4% (inactive) and 35.8% (inactive). The growth is 38.7% (inactive) and 50% (inactive) with SK-MEL-5 melanoma; 22% (inactive) and 30.6% (inactive) in the assay on UACC-62 melanoma; 22.5% (inactive) and 10.9% (inactive) in the assay with LOX IMVI melanoma; 52.4% (inactive) and 63.1% (inactive) in the assay with SK-MEL-28 melanoma; 75.3% (inactive) and 18.8% (inactive) in the assay with SK-MEL-2 melanoma; 16.5% (inactive) and 31.5% (inactive) in the assay with EKVX NSCLC. Besides, the growth in the assay with SN12C renal is 45.9% (inactive) and 46.9% (inactive); with UO-31 renal, 31.3% (inactive) and 20.6% (inactive); in the assay with TK-10 renal, 34.7% (inactive) and 37.4% (inactive); with ACHN renal it was 26.3% (inactive) and 26.5% (inactive); in the assay with CAKI-1 renal, 10.4% (inactive); in the assay with A498 renal it was 68.9% (inactive). In addition, the growth in the assay with CCRF-CEM leukemia is 16% (inactive) and 15.8% (inactive); with MOLT-4 leukemia, 7.82% (active) and 10.7% (inactive).
On to `CN(C)CCCN1c2ccccc2Sc2ccc(Cl)cc21`, for which the growth is 73.4% (inactive) and 109% (inactive) and 88.5% (inactive) in the assay with HCT-15 colon; 27.4% (inactive) and 120% (inactive) and 62.9% (inactive) in the assay with HT29 colon; 48.3% (inactive) and 106% (inactive) and 58.8% (inactive) with SNB-75 CNS; 98.2% (inactive) and 92.4% (inactive) and 94.5% (inactive) in the assay with SNB-19 CNS; 78.1% (inactive) and 106% (inactive) and 93.4% (inactive) with U251 CNS; 67.3% (inactive) and 103% (inactive) and 80.3% (inactive) in the assay on PC-3 prostate. Further, the growth with SK-MEL-5 melanoma was 3.06% (active) and 102% (inactive) and 79% (inactive); in the assay on UACC-62 melanoma, 75.3% (inactive) and 89.8% (inactive) and 88.9% (inactive); with LOX IMVI melanoma, 78.3% (inactive) and 113% (inactive) and 100% (inactive); with SK-MEL-28 melanoma, 83.6% (inactive) and 108% (inactive) and 98.8% (inactive); in the assay with SK-MEL-2 melanoma it was 77.6% (inactive) and 107% (inactive) and 112% (inactive); with EKVX NSCLC, 91.6% (inactive) and 147% (inactive). Also, the growth in the assay on SN12C renal is 66.7% (inactive) and 117% (inactive) and 78.8% (inactive); in the assay with UO-31 renal, 54.4% (inactive) and 89.3% (inactive) and 50.3% (inactive); in the assay with TK-10 renal it was 122% (inactive) and 92.6% (inactive); in the assay with ACHN renal, 44.8% (inactive) and 108% (inactive) and 68.7% (inactive); in the assay on CAKI-1 renal, 75.1% (inactive) and 257% (inactive) and 52.5% (inactive); in the assay on A498 renal, 105% (inactive) and 120% (inactive) and 108% (inactive). Also, the growth was 73.6% (inactive) and 98.7% (inactive) with CCRF-CEM leukemia; 69.7% (inactive) and 102% (inactive) and 83.3% (inactive) in the assay with MOLT-4 leukemia.
For `COc1cc2c(Nc3ccc(Cl)c(Cl)c3F)ncnc2cc1OCC1C[C@@H]2CN(C)C[C@@H]2C1` (stereo not given in full), the growth is -89.2% (active) and -0.559% (active) in the assay on HCT-15 colon; -90.2% (active) and -11.5% (active) in the assay with HT29 colon; -96% (active) and -40.9% (active) with SNB-75 CNS; -93.5% (active) and 32.1% (inactive) in the assay with SNB-19 CNS; -97.6% (active) and 13% (inactive) in the assay on U251 CNS; -57.1% (active) and 15.6% (inactive) in the assay with PC-3 prostate. Further, the growth with SK-MEL-5 melanoma was -97.6% (active) and -97.4% (active); in the assay on UACC-62 melanoma, -86.3% (active) and -27.8% (active); in the assay on LOX IMVI melanoma it was -92% (active) and -92.9% (active); in the assay with SK-MEL-28 melanoma, -96.3% (active) and -63.1% (active); in the assay with SK-MEL-2 melanoma, 74.2% (inactive); in the assay on EKVX NSCLC, -83% (active) and 41.9% (inactive). Further, the growth was -76.7% (active) and 18.4% (inactive) in the assay with SN12C renal; -84.8% (active) and -66.7% (active) with UO-31 renal; -94.8% (active) and -18.4% (active) with TK-10 renal; -97.8% (active) and 8.5% (active) with ACHN renal; -77.2% (active) and -2.69% (active) in the assay with CAKI-1 renal; -95.7% (active) and -81.6% (active) in the assay on A498 renal. Also, the growth with CCRF-CEM leukemia is -44.9% (active) and -0.854% (active); in the assay with MOLT-4 leukemia it was -53% (active).
